The results in this text go back to PubChem BioAssay (EPA / NIEHS).

Results filed as inconclusive are left out. The source made the active and inactive calls. How the source made its calls: active means hit-call score of the fitted dose curve at least 0.9, where 1 is the maximum; inconclusive means response in the unintended direction; inactive means score below 0.9.

Estrogen receptor beta (Homo sapiens), sequence (Q92731 whole entry, looked up, the tested form may be a part): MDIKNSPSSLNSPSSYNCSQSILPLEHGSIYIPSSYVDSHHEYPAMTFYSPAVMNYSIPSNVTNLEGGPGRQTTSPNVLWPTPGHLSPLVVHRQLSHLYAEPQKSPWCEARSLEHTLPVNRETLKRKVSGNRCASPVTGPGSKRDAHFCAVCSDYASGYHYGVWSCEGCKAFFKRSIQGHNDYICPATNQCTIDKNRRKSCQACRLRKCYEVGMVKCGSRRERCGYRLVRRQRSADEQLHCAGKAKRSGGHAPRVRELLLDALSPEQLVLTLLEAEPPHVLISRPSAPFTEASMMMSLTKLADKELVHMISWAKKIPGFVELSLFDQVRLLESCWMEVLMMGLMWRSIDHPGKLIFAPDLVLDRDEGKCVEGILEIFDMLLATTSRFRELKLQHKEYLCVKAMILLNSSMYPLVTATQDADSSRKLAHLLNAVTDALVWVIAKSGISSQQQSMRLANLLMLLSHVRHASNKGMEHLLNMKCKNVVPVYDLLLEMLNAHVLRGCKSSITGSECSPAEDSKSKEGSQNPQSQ

The target of this test is Estrogen receptor beta (Homo sapiens) (UniProt Q92731). As to the kind of experiment: OT_ER_ERbERb_0480: Odyssey Thera (OT) 8-hour HEK293T Protein-Complementation Assay for Estrogen Receptor-beta/-beta Homodimer (AID 2283357). In a few lines:
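Homodimerization of ER-beta LBD measured by protein-fragment complementation in HEK293T; 8 h dosing; fixed, Draq5 counterstain; fluorescence intensity gain over DMSO baseline, positive fitting direction; laser scanning cytometry.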
The AC50 is the midpoint of the concentration-response curve, whichever way the signal moves. Take `Clc1ccc(C(c2ccccc2Cl)C(Cl)Cl)cc1` (stereo unspecified): the AC50 was 3.87 µM (active).

`[O-]n1ccccc1=S.[O-]n1ccccc1=S.[Zn+2]`: the call was inactive.

In the case of `Cc1cc(S(=O)(=O)O)ccc1N=Nc1c(O)ccc2ccccc12`, the result was inactive.

For the molecule `COc1ccc(N=Nc2cc(C)c(N=Nc3ccc(S(=O)(=O)O)cc3)cc2OC)cc1`, the result was inactive.

In the case of `CCCCC(CC)COC(=O)c1ccc(O)cc1` (stereo unspecified), the AC50 is 0.91 µM (active).

`OC[C@H]1O[C@@H]2O[C@H]3[C@H](O)[C@@H](O)[C@@H](O[C@H]4[C@H](O)[C@@H](O)[C@@H](O[C@H]5[C@H](O)[C@@H](O)[C@@H](O[C@H]6[C@H](O)[C@@H](O)[C@@H](O[C@H]7[C@H](O)[C@@H](O)[C@@H](O[C@H]8[C@H](O)[C@@H](O)[C@@H](O[C@H]9[C@H](O)[C@@H](O)[C@@H](O[C@H]1[C@H](O)[C@H]2O)O[C@@H]9CO)O[C@@H]8CO)O[C@@H]7CO)O[C@@H]6CO)O[C@@H]5CO)O[C@@H]4CO)O[C@@H]3CO`: the outcome was inactive.

Consider `COc1ccccc1N=Nc1c(S(=O)(=O)O)cc2cc(S(=O)(=O)O)cc(NC(C)=O)c2c1O`, for which the result was inactive.

With `Nc1ccc2cc(S(=O)(=O)O)cc(O)c2c1N=Nc1ccccc1C(F)(F)F`, the molecule was classed as inactive.

For `CCCCCCCCCCCCCCN(CCO)CCO`, the molecule was called inactive.

Consider `CCCCCC(C=O)=Cc1ccccc1`, for which the molecule was classed as inactive.

Turning to `CC(CN=Cc1ccccc1O)N=Cc1ccccc1O` (stereo unspecified), the result was inactive.

For the molecule `O=P(O)(O)O`, the molecule was called inactive.

As to `O=[N+]([O-])c1ccc(O)cc1C(F)(F)F`, the AC50 was 64.6 µM (active).

Consider `CC(C)CCCCCCCCCCCCCCC(=O)O`, for which the call was inactive.

`O=C(CC(=O)c1ccccc1)c1ccccc1`: the molecule was classed as inactive.

As for `COS(=O)(=O)O`, the molecule was called inactive.
